Reference: the supplement of paper PMC10849652
The full data set covers some 8,800 targets. This sample favours those with a hit. About 0.5% of all pairs of compound and target were hits.

Columns and labels:
Assay in all cases: log2 fold change, soluble protein after heating vs DMSO (PISA); higher = thermal stabilisation; K562 lysate, 10 uM; active = over 0.2 and 3.5 SD of the protein, either way, in both replicates (recomputed)
ibrutinib = compound: C=CC(=O)N1CCC[C@@H](n2nc(-c3ccc(Oc4ccccc4)cc3)c3c(N)ncnc32)C1 [ibrutinib]
Outline: (§1)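 To prepare the extract, K562 pellets were dounce-homogenised in PBS pH 7.4 with 1 mM MgCl2, giving crude material at 1 mg/mL protein. This was treated with 10 μM compound for 30 min, then heated in aliquots for 3 min over 48°C-58°C before pooling and addition of NP-40 to 0.5% at 4°C. Centrifugation at 21,000xg for 90 min left soluble protein in the supernatant, which TMTpro 16plex LC-MS/MS quantified with equalised channel sums. Results are log-two fold changes in thermal stability compared with solvent controls, from duplicates.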

[1] = compound: CC(=O)c1cnc2ccc(-c3cc(Cl)c(O)c(Cl)c3)nc2c1N[C@H]1CC[C@H](CN(C)C)CC1
Outline: as §1

ralimetinib = compound: CC(C)(C)Cn1c(N)nc2ccc(-c3[nH]c(C(C)(C)C)nc3-c3ccc(F)cc3)nc21 [ralimetinib]
Outline: as §1

[2] = compound: CC(C)(O)CC(=O)NCCn1ccc2ncnc(Nc3ccc(Oc4cccc(C(F)(F)F)c4)c(Cl)c3)c21
Outline: as §1

[3] = compound: CC(C)C1=C2N=C(C=C(N2N=C1)NCC3=CC=CC=C3)NCCCCCCN
Outline: as §1

[4] = compound: CC1=C(C(CC(=O)N1)C2=CC=C(C=C2)C(F)(F)F)C(=O)NC3=C(C=C4C(=C3)C=NN4)F
Outline: as §1

[5] = compound: CC1=C(C2=C(C=C1)C(=O)C3=CC=CC=C3N2CCCN)C
Outline: as §1

[6] = compound: CC1=C(C=C(C=C1)NC(=O)C2=CC(=CC=C2)C(C)(C)C#N)NC3=CC4=C(C=C3)N=CN(C4=O)C
Outline: as §1

[7] = compound: CC1=C(C=C(C=C1)NC(=O)C2=CC(=CC=C2)N(C)C)NC(=O)C3=CC=C(C=C3)O
Outline: as §1

[8] = compound: CC1=CC=C(C=C1)SC2=C3C=C(SC3=CN=C2)C(=O)N
Outline: as §1

vemurafenib = compound: CCCS(=O)(=O)Nc1ccc(F)c(C(=O)c2c[nH]c3ncc(-c4ccc(Cl)cc4)cc23)c1F [vemurafenib]
Outline: as §1

[9] = compound: CCCS(=O)(=O)Nc1ccc(F)c(C(=O)c2c[nH]c3ncc(Cl)cc23)c1F
Outline: as §1

barasertib = compound: CCN(CCCOc1ccc2c(Nc3cc(CC(=O)Nc4cccc(F)c4)[nH]n3)ncnc2c1)CCOP(=O)(O)O [barasertib]
Outline: as §1

[10] = compound: CC[C@@H]1C(=O)N(C)c2cnc(Nc3ccc(C(=O)NC4CCN(C)CC4)cc3OC)nc2N1C1CCCC1
Outline: as §1

volasertib = compound: CC[C@@H]1C(=O)N(C)c2cnc(Nc3ccc(C(=O)N[C@H]4CC[C@H](N5CCN(CC6CC6)CC5)CC4)cc3OC)nc2N1C(C)C [volasertib]
Outline: as §1

[11] = compound: CCn1c(C(=O)N(C2CC2)C2CC2)cc2c3c(ncn3C)c(Nc3cc(C)n(C)n3)nc21
Outline: as §1

[12] = compound: CCn1cc(-c2ccnc3[nH]c(-c4cccc(CN(C)C)c4)cc23)c(-c2ccc(NC(=O)N(C)C)cc2)n1
Outline: as §1

[13] = compound: CN1CCC(CNc2ccc3ncc(-c4cccc(OC(F)(F)F)c4)n3n2)CC1
Outline: as §1

saracatinib = compound: CN1CCN(CCOc2cc(OC3CCOCC3)c3c(Nc4c(Cl)ccc5c4OCO5)ncnc3c2)CC1 [saracatinib]
Outline: as §1

sotrastaurin = compound: CN1CCN(c2nc(C3=C(c4c[nH]c5ccccc45)C(=O)NC3=O)c3ccccc3n2)CC1 [sotrastaurin]
Outline: as §1

Measured: log2 fold change

LETM1 (UniProt O95202)
UniProt O95202, sequence (O95202 whole entry, looked up): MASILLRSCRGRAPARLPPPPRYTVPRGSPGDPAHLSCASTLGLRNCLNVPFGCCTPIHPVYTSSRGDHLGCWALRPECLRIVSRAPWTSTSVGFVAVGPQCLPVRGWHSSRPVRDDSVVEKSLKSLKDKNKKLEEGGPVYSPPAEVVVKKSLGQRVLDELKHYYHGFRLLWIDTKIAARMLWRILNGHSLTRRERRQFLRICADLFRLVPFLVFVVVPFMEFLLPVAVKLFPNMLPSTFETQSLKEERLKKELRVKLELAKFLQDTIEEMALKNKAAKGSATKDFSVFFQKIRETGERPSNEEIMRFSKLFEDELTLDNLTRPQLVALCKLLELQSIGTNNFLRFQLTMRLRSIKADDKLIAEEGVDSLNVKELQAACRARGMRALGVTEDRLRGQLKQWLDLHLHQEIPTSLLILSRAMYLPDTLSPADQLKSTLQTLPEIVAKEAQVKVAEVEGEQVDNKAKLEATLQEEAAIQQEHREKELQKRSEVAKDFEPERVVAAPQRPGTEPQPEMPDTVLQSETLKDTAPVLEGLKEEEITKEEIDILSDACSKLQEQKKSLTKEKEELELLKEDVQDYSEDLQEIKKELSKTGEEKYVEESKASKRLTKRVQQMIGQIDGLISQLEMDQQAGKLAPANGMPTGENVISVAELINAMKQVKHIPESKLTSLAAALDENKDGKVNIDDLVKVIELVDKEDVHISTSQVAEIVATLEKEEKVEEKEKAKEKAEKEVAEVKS
active: [13] -0.287
inactive: ibrutinib -0.006 | [1] -0.001 | ralimetinib 0.007 | [2] 0.002 | [3] 0.045 | [4] -0.026 | [5] 0.026 | [6] 0.036 | [7] 0 | [8] 0.037 | vemurafenib 0.029 | [9] 0.005 | barasertib -0.015 | [10] -0.012 | volasertib 0.01 | [11] -0.015 | [12] 0.08 | saracatinib -0.002 | sotrastaurin -0.014

MAD2L1BP isoform 3 (UniProt Q15013)
UniProt Q15013, sequence (Q15013 whole entry, looked up): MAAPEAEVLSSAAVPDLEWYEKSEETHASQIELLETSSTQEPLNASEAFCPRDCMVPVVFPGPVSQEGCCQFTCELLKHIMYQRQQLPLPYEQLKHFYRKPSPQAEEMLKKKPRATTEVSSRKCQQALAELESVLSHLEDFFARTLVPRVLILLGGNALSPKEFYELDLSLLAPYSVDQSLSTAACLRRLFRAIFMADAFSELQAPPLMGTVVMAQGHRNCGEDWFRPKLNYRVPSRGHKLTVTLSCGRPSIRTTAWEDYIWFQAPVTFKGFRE
inactive: ibrutinib -0.016 | [1] -0.099 | ralimetinib 0.038 | [2] 0.015 | [3] -0.037 | [4] 0.107 | [5] -0.054 | [6] 0.005 | [7] -0.011 | [8] -0.05 | vemurafenib 0.003 | [9] 0.009 | barasertib 0.054 | [10] -0.076 | volasertib -0.042 | [11] 0.022 | [12] 0 | [13] 0.03 | saracatinib 0.021 | sotrastaurin 0.01

MAP7D3 (UniProt Q8IWC1)
UniProt Q8IWC1, sequence (Q8IWC1 whole entry, looked up): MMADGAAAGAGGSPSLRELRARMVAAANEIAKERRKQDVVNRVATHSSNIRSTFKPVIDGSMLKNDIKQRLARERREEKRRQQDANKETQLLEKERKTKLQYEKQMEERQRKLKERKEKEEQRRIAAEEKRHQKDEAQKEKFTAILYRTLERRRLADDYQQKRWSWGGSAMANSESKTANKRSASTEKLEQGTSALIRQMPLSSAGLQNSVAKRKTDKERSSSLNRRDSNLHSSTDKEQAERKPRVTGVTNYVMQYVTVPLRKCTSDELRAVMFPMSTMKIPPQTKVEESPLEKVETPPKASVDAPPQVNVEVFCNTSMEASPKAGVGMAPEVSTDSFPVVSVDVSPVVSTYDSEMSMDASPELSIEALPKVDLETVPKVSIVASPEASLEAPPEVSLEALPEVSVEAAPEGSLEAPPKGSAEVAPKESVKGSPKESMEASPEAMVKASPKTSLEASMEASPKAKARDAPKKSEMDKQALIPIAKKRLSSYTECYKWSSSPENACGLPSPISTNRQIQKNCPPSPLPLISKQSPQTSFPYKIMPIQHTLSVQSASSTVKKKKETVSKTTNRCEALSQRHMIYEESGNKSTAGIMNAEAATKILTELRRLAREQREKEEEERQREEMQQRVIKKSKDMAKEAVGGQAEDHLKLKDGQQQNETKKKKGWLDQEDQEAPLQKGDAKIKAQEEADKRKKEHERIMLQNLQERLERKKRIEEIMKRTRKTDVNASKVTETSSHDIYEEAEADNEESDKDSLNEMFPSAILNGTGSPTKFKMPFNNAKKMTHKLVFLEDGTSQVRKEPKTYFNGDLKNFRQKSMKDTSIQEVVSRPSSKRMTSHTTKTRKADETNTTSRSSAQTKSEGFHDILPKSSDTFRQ
inactive: ibrutinib -0.073 | [1] 0.005 | ralimetinib 0.023 | [2] -0.019 | [3] -0.22 | [4] 0.035 | [5] 0.009 | [6] 0.046 | [7] 0.087 | [8] -0.039 | vemurafenib -0.153 | [9] -0.039 | barasertib -0.031 | [10] -0.056 | volasertib 0.018 | [11] 0.029 | [12] -0.053 | [13] -0.006 | saracatinib -0.019 | sotrastaurin -0.024

MARK2 (UniProt E9PC69)
inactive: ibrutinib 0.139 | [1] -0.053 | ralimetinib 0.014 | [2] -0.004 | [3] 0.015 | [4] -0.012 | [5] -0.063 | [6] 0.024 | [7] 0.045 | [8] 0.012 | vemurafenib 0.015 | [9] -0.005 | barasertib 0.027 | [10] 0 | volasertib 0.028 | [11] -0.015 | [12] -0.013 | [13] -0.22 | saracatinib 0.021 | sotrastaurin -0.026
